Values without a mark were called inactive. Active and inactive are the calls of the source. Rule as the data show it, unless noted: active = inhibition above about 30%; inactive = the rest.
Tests used:
[1] = molecular target: Nuclear receptor coactivator 3 (Homo sapiens) (UniProt Q9Y6Q9); test: NCOA3 GAL4-fusion reporter inhibition – cell-based, luminescence, quadruplicate, confirmation (AID 588792;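 active = mean inhibition over 43.08%, the solvent-only control mean plus 3 SD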;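 also: 0% = DMSO treated cells and 100% = gossypol at 36 µM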); settings: HEK293 GAL4-SRC3 luciferase reporter, at 3.6 µM, hits give high values
Nuclear receptor coactivator 3 (Homo sapiens), sequence (Q9Y6Q9 whole entry, looked up, the tested form may be a part): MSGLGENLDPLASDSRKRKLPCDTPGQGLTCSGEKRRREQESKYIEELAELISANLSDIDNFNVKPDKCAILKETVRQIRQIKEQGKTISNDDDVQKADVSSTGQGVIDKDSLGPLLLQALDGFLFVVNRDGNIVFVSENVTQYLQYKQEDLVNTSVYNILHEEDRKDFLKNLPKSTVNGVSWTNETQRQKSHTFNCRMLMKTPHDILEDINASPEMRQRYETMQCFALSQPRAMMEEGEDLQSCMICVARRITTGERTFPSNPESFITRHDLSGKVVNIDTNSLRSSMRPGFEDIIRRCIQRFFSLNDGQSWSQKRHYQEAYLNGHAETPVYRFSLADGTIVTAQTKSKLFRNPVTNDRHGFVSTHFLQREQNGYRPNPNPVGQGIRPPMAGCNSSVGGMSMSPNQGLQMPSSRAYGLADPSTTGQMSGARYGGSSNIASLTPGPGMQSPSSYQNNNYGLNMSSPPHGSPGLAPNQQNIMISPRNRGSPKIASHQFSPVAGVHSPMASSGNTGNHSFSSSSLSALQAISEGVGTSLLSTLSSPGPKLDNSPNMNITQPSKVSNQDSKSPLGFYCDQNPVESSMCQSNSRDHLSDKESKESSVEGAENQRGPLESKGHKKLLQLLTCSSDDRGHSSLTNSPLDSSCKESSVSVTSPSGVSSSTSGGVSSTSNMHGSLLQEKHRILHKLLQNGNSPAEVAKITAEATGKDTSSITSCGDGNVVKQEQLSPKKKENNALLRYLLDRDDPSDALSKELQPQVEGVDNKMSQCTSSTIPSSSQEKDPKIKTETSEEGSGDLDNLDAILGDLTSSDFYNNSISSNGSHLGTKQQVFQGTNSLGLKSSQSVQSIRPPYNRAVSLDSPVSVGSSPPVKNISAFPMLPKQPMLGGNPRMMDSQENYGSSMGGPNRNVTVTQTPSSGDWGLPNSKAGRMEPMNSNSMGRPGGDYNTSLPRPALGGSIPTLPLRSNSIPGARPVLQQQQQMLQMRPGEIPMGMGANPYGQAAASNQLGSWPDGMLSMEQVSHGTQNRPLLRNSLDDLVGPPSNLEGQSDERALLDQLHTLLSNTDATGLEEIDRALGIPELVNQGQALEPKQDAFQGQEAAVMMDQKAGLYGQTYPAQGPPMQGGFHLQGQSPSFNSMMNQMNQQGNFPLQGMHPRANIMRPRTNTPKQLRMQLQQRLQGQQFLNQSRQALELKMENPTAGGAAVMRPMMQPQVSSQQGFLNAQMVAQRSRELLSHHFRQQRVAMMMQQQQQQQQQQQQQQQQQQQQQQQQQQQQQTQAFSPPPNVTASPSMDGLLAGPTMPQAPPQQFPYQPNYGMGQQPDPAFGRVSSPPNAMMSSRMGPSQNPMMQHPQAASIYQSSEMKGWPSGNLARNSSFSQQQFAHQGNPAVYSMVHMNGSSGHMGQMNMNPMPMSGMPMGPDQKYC

[2] = test system: transactivating tegument protein VP16 (Human herpesvirus 1), Gal4-VP16 luciferase reporter; test: repression of VP16-driven luciferase reporter – cell-based, luminescence, high throughput, counter-screen for SRC3 inhibitor project (AID 588794); settings: mammalian cells, at 3.6 µM, hits give high values
[3] = molecular target: Nuclear receptor coactivator 1 (Homo sapiens) (UniProt Q15788); test: NCOA1 GAL4-fusion reporter inhibition – cell-based, luminescence, quadruplicate, confirmation (AID 588820;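 active = mean inhibition above 46.68%, the untreated control wells mean plus 3 SD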;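 also: 0% = DMSO wells and 100% = gossypol 36 µM treated wells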); settings: HEK293 GAL4-SRC1 luciferase reporter, at 3.6 µM, hits give high values
Nuclear receptor coactivator 1 (Homo sapiens), sequence (Q15788 whole entry, looked up, the tested form may be a part): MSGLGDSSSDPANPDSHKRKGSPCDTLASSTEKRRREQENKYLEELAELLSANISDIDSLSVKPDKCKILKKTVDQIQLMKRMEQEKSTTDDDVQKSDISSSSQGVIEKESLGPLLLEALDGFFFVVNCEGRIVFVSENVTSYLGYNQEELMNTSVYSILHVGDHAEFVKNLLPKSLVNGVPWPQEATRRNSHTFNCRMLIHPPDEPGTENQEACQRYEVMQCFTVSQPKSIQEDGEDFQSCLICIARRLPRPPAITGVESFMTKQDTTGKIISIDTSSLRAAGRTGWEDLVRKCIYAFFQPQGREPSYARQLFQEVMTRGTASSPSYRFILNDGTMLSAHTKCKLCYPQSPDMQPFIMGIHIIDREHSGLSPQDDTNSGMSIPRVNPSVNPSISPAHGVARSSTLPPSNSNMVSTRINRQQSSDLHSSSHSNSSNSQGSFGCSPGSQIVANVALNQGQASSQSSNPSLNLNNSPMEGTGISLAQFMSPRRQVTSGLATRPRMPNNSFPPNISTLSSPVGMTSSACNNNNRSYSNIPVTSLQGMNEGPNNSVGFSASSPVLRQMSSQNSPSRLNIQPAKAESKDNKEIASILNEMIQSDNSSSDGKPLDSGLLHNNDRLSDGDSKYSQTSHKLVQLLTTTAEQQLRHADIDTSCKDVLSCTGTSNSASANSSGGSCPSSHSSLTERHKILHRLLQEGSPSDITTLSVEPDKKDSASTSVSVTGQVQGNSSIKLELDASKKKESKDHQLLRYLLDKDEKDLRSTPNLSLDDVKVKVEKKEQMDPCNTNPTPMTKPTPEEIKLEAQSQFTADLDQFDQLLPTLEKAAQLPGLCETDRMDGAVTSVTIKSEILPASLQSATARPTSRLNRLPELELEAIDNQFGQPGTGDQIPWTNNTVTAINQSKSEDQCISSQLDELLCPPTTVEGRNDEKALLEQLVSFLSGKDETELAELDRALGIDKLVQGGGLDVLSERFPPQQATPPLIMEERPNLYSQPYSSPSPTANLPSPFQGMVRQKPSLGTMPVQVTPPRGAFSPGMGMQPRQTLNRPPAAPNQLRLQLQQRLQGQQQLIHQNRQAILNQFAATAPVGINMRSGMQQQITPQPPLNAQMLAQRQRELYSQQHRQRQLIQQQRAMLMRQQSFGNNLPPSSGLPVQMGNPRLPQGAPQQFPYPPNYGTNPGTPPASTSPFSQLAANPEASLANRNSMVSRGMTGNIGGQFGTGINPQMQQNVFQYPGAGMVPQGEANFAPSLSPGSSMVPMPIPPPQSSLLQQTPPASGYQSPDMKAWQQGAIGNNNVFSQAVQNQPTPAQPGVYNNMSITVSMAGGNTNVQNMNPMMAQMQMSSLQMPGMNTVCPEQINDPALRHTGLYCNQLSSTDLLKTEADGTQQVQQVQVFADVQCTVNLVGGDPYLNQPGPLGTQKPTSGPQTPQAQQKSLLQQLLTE

[4] = repression of VP16-driven luciferase reporter – cell-based, luminescence, high throughput, counter-screen for SRC1 inhibitor project (AID 588824; in the data active = inhibition above about 25%); settings: cell-based VP16 transactivation luciferase luminescence; at 3.6 µM; hits give high values
[5] = StAR promoter reporter inhibitors, counter-screen for LRH-1 inverse agonist project, cell-based, luminescence, high throughput (AID 651611; in the data active = inhibition above about 28%); settings: StAR promoter luciferase reporter counterscreen, at 3.6 µM, hits give high values
[6] = molecular target: Nuclear receptor subfamily 5 group A member 2 (Homo sapiens) (UniProt O00482); test: NR5A2 activity suppression in reporter cells – cell-based, luminescence, confirmation (AID 651613; in the data active = inhibition above about 42%;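 also: HEK293T cells co-transfected with LRH-1 and StAR promoter luciferase reporter; 0% = vehicle wells and 100% = parental cells lacking receptor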); settings: cell-based LRH-1 luciferase reporter, inverse agonism; at 3.6 µM; hits give high values
Nuclear receptor subfamily 5 group A member 2 (Homo sapiens), sequence (O00482 whole entry, looked up): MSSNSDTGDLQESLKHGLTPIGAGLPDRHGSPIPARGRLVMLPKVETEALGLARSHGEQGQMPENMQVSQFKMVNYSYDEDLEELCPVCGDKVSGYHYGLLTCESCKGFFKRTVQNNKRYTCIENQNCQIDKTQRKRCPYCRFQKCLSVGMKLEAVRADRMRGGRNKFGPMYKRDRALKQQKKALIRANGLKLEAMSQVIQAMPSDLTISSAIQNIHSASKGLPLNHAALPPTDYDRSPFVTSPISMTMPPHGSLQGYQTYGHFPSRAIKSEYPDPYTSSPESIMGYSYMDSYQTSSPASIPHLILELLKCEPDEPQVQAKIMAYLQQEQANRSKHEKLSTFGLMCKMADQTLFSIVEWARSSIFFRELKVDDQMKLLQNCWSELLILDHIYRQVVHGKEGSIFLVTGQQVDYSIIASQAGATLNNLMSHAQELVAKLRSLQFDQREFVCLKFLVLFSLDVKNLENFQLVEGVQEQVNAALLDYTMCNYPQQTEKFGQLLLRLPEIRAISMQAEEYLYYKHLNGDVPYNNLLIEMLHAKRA

[7] = molecular target: Steroidogenic factor 1 (Homo sapiens) (UniProt Q13285); test: inverse agonism at SF1 nuclear receptor – cell-based, luminescence, high throughput, counter-screen for LRH-1 inverse agonist project (AID 651614; in the data active = inhibition above about 44%;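 also: cells cotransfected with StAR promoter reporter and SF1 expression vector; 0% = vehicle on cells with receptor and 100% = vehicle on cells lacking receptor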); settings: cell-based SF1 luciferase reporter, at 3.6 µM, hits give high values
Steroidogenic factor 1 (Homo sapiens), sequence (Q13285 whole entry, looked up, the tested form may be a part): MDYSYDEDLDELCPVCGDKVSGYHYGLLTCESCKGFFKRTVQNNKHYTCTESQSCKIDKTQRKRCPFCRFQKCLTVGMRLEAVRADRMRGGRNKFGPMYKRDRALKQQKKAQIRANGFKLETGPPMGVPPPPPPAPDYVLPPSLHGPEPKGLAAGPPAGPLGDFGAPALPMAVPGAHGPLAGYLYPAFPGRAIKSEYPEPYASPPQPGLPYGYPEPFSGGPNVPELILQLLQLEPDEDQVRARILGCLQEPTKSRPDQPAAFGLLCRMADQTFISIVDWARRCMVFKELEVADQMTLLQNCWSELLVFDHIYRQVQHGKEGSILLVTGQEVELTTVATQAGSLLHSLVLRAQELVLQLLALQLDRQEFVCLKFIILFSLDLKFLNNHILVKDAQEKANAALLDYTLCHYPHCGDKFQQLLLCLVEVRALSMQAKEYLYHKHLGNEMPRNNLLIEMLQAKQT

[8] = compounds suppressing VP16-driven luciferase signal – cell-based, luminescence, high throughput, counter-screen for LRH-1 inverse agonist project (AID 651615; in the data active = inhibition above about 33%); settings: Gal4-VP16 luciferase reporter cells, at 3.6 µM, hits give high values

Cc1c(P(=S)(c2ccccc2)c2ccccc2)[n+]2ccccc2n1C/C=C/c1ccccc1
inhibition [1]: 20.6%
inhibition [2]: 36.9% (active)
inhibition [3]: 26%
inhibition [4]: 54.4% (active)
inhibition [5]: 44.7% (active)
inhibition [6]: 90.6% (active)
inhibition [7]: 51.4% (active)
inhibition [8]: 60.5% (active)

CCCCC[n+]1cccc2c3ccccc3ccc21
inhibition [1]: 39.9%
inhibition [2]: 59% (active)
inhibition [3]: 30.7%
inhibition [4]: 59% (active)
inhibition [5]: 51.5% (active)
inhibition [6]: 90% (active)
inhibition [7]: 81.5% (active)
inhibition [8]: 77% (active)

O=C1C(Nc2ccccc2)=C(N2CCCCC2)C(=O)c2ccccc21
inhibition [1]: 19.4%
inhibition [2]: 39.6% (active)
inhibition [3]: 44.4%
inhibition [4]: 35.9% (active)
inhibition [5]: -2.41%
inhibition [6]: 22.5%
inhibition [7]: 6.41%
inhibition [8]: 12.1%

CC[n+]1c(/C=C2\Sc3ccccc3N2C)ccc2cccc(C)c21
inhibition [1]: 47.9% (active)
inhibition [2]: 68% (active)
inhibition [3]: 36.2%
inhibition [4]: 79.5% (active)
inhibition [5]: 76.7% (active)
inhibition [6]: 109% (active)
inhibition [7]: 91.6% (active)
inhibition [8]: 87% (active)

CC[n+]1ccc(/C=C/c2c[nH]c3ccccc23)cc1
inhibition [1]: 8.39%
inhibition [2]: 22.7%
inhibition [3]: -16.8%
inhibition [4]: 25.5% (active)
inhibition [5]: 18%
inhibition [6]: 65% (active)
inhibition [7]: 55.9% (active)
inhibition [8]: 60.8% (active)

Cc1ccc(/C=C/c2ccc(N(C)C)cc2)[n+](C)c1
inhibition [1]: 36.3%
inhibition [2]: 56% (active)
inhibition [3]: 11.4%
inhibition [4]: 50.1% (active)
inhibition [5]: 41.5% (active)
inhibition [6]: 78.5% (active)
inhibition [7]: 73% (active)
inhibition [8]: 67.4% (active)

CC(C)CC[n+]1ccccc1/C=C/c1ccc(N(C)C)cc1
inhibition [1]: 60.5% (active)
inhibition [2]: 79.3% (active)
inhibition [3]: 54.6% (active)
inhibition [4]: 79.3% (active)
inhibition [5]: 64.3% (active)
inhibition [6]: 105% (active)
inhibition [7]: 90.4% (active)
inhibition [8]: 87.1% (active)

CCCCCCCCCn1c2c(c(=N)c3c1CCC3)CCCC2
inhibition [1]: 87.2% (active)
inhibition [2]: 90.4% (active)
inhibition [3]: 65.6% (active)
inhibition [4]: 85.3% (active)
inhibition [5]: 83.7% (active)
inhibition [6]: 111% (active)
inhibition [7]: 95.6% (active)
inhibition [8]: 94.6% (active)

CCCCCn1c2c(c(=N)c3ccccc31)CCC2
inhibition [1]: 45.1% (active)
inhibition [2]: 61.1% (active)
inhibition [3]: 32%
inhibition [4]: 60% (active)
inhibition [5]: 44.3% (active)
inhibition [6]: 108% (active)
inhibition [7]: 83% (active)
inhibition [8]: 90.9% (active)

COc1ccc(C(=O)Nc2nnc(Cc3cccs3)s2)cc1OC
inhibition [1]: 19%
inhibition [2]: 54.2% (active)
inhibition [3]: -3.67%
inhibition [4]: 52.5% (active)
inhibition [5]: 51.5% (active)
inhibition [6]: 70.7% (active)
inhibition [7]: 66.1% (active)
inhibition [8]: 72.3% (active)

COC(=O)C12OCC34C(CC5C(C)=C(O)C(=O)CC5(C)C3C(O)C1O)OC(=O)C(OC(=O)C=C(C)C)C24 (centres undefined)
inhibition [1]: 97.3% (active)
inhibition [2]: 96.7% (active)
inhibition [3]: 95.2% (active)
inhibition [4]: 96.3% (active)
inhibition [5]: 96.9% (active)
inhibition [6]: 110% (active)
inhibition [7]: 98.5% (active)
inhibition [8]: 97.6% (active)

Cc1cc(/C=C2\SC(=S)N(C)C2=O)c(C)n1-c1ccc(O)cc1
inhibition [1]: 73.9% (active)
inhibition [2]: 61.8% (active)
inhibition [3]: 49% (active)
inhibition [4]: 47.5% (active)
inhibition [5]: 40.3% (active)
inhibition [6]: 7.93%
inhibition [7]: 48% (active)
inhibition [8]: 39.5% (active)

N=c1c2c(n(Cc3ccc(Br)cc3)c3c1CCC3)CCCC2
inhibition [1]: 51.3% (active)
inhibition [2]: 67.7% (active)
inhibition [3]: 45.7%
inhibition [4]: 70.5% (active)
inhibition [5]: 60.2% (active)
inhibition [6]: 111% (active)
inhibition [7]: 86.3% (active)
inhibition [8]: 89.9% (active)

Cc1cc(/C=C2\Sc3ccccc3N2C)cc(C)[n+]1CC1CCCO1 (centres undefined)
inhibition [1]: 37.1%
inhibition [2]: 77.1% (active)
inhibition [3]: 34%
inhibition [4]: 75.3% (active)
inhibition [5]: 77.8% (active)
inhibition [6]: 99.3% (active)
inhibition [7]: 90.5% (active)
inhibition [8]: 89% (active)

COc1ccc(Cn2c(-c3ccc(C)cc3)c[n+]3ccccc23)cc1
inhibition [1]: 35.9%
inhibition [2]: 52.1% (active)
inhibition [3]: 19.8%
inhibition [4]: 54.5% (active)
inhibition [5]: 50.2% (active)
inhibition [6]: 96.1% (active)
inhibition [7]: 79.5% (active)
inhibition [8]: 74% (active)

C=C1C(=O)C23C(O)C1CCC2C12CCCC(C)(COC(C)=O)C1C(O)C3(O)OC2 (centres undefined)
inhibition [1]: 66.6% (active)
inhibition [2]: 58.3% (active)
inhibition [3]: 20.7%
inhibition [4]: 57.9% (active)
inhibition [5]: 71.9% (active)
inhibition [6]: 63.7% (active)
inhibition [7]: 74.4% (active)
inhibition [8]: 82.5% (active)

Oc1cccc2cc(Nc3ccccc3)cnc12
inhibition [1]: 60.4% (active)
inhibition [2]: 63.3% (active)
inhibition [3]: 25.3%
inhibition [4]: 70.1% (active)
inhibition [5]: 65.5% (active)
inhibition [6]: 99.5% (active)
inhibition [7]: 84.8% (active)
inhibition [8]: 88% (active)

OCC1OC(n2cnc3c(NCc4ccco4)ncnc32)C(O)C1O (centres undefined)
inhibition [1]: 71.1% (active)
inhibition [2]: 53.4% (active)
inhibition [3]: 33.5%
inhibition [4]: 48.7% (active)
inhibition [5]: 65.1% (active)
inhibition [6]: 60.3% (active)
inhibition [7]: 85.7% (active)
inhibition [8]: 67.7% (active)

— PubChem BioAssay
